High-throughput results: PubChem BioAssay, National Center for Advancing Translational Sciences (NCATS)
Cruzain inh noDet: cruzain (T. cruzi) inhibition without detergent | purified cruzain, Z-FR-AMC fluorescence, no detergent | Potency, µM, without a hit: max response, negative = inhibition, actives largely listed as inhibitors | hit rate 2.3% among 200,000 | AID 1476;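 note: plate controls were enzyme without inhibitor for no effect and buffer without enzyme for full effect; nearly all actives have a fitted effect of over 40% in size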
Target sequence (P25779 123-467 limits assumed): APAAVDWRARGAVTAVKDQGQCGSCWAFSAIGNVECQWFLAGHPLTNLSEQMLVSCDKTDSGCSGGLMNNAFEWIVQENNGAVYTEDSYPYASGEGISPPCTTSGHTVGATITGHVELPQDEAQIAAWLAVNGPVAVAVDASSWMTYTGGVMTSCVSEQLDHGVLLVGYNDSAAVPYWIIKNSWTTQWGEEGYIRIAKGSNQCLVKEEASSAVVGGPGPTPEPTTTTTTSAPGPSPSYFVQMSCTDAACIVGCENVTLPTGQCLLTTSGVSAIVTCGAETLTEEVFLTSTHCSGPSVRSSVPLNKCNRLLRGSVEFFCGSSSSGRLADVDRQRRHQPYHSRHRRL
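Detergent-free condition (0.00005% Triton X-100) in acetate buffer pH 5.5 with DTT. 1.5 nM enzyme and compound were pre-mixed 15 min, then 2 uM Z-FR-AMC substrate added; reaction progress from fluorescence change between first and third reads (60 s).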
Cruzain Triton: blocks cruzain activity in presence of Triton detergent; purified cruzain, Z-FR-AMC fluorescence, 0.01% Triton; Potency, µM, without a hit: max response, negative = inhibition, hits mostly inhibitors; hit rate 0.43% among 200,000; AID 1478;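 note: plate controls were neutral wells for no effect and buffer without enzyme for full effect; nearly all actives have a fitted effect of over 40% in size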
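Purified cruzain (1.5 nM final) was preincubated with compounds for 15 min at room temperature in 100 mM sodium acetate pH 5.5, 5 mM DTT, 0.01% Triton X-100. Reaction started with 2 uM Z-FR-AMC; AMC fluorescence change over 60 s gave activity.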
Papain counter: blocks papain protease activity, flagging nonselective cruzain hits; shares compounds with Cruzain Triton; purified papain, Z-FR-AMC fluorescence cleavage; Potency, µM, inactives show max response, negative = inhibition, most hits filed as inhibitors; hit rate 41% among 410;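 note: 0% = no-compound wells and -100% = no-enzyme wells; nearly all actives have a fitted effect of over 35% in size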
The depositor's hits bear a star; ? = inconclusive; / = no result shown. Shown are actives, neighbours in structure and some others; about 2.4% of the full set was active somewhere. Calls come from the whole dose curve; as a rule, active = well fitted curve in the direction sought with a large enough effect; inconclusive = small, poorly fitted or top-dose-only effect, or another doubt; inactive = no such curve, though single readings can be large; an effect the other way counts as inactive or inconclusive. Potency is the fitted concentration of half-maximal effect.

SMILES | Cruzain inh noDet | Cruzain Triton | Papain counter
CCOc1nc(C#N)nc(N2CCOCC2)n1 | / | / | 4µM*
COc1ccc(-c2cc(-c3ccccc3)c(C#N)c(SCC(=O)Nc3ncc(C)s3)n2)cc1 | ? | -3% | /
O=C(NC1CCCC1)c1ccc2c(=O)n(Cc3ccccc3)c(SCc3ccccc3F)nc2c1 | 1% | -1% | /
O=C(CNC(=O)C1CCCCC1)OC(C(=O)c1ccccc1)c1ccccc1 (stereo not given) | / | / | 3%
Nc1ccn([C@@H]2O[C@H](COC(=O)C34CC5CC(CC(C5)C3)C4)[C@@H](O)[C@@H]2O)c(=O)n1 | 2% | 1% | /
COc1ccc(/C=N/NC(=O)Cn2nc(C)c([N+](=O)[O-])c2C)cc1 | 15% | -3% | /
CC(=O)O[C@]1(C(C)=O)CC[C@H]2C3C=C(Cl)C4=CC(=O)[C@@H]5C[C@H]5[C@]4(C)C3CC[C@@]21C (stereo not given in full) | ? | -12% | /
Cc1cccc(C(=O)Nc2ccc3nc(SCC(=O)N4CCc5ccccc54)sc3c2)c1 | ? | -1% | /
O=C(N/N=C/c1ccncc1)c1cccc(NC(=O)c2ccccc2Cl)c1 | -1% | -1% | /
O=C(/C=C/c1ccc2c(c1)OCO2)Nc1ccc(-n2nncc2-c2ccccc2)cc1 | / | / | 14µM*
N#Cc1nc(N)nc(N2CCCCC2)n1 | / | / | 5µM*
O=[N+]([O-])c1cc(S(=O)(=O)Nc2ccccc2)ccc1-n1nnc2ccccc21 | ? | 11µM* | -5%
Clc1ccc2[nH]c3c(NCCCN4CCOCC4)ncnc3c2c1 | 13µM* | 16µM* | 4%
COc1ccc(-c2cnnn2-c2ccc(NC(=O)/C=C/c3ccc(OC)c(OC)c3)cc2)cc1 | 13µM* | 3.5µM* | -14%
CCc1cc2c(=O)[nH]c(-c3ccncc3)nc2s1 | ? | 8.9µM* | -39%
Cc1ccc(NC(=O)c2ccc(OC(=O)CCN3C(=O)c4ccccc4C3=O)cc2)cc1 | ? | 2% | /
CCOc1ccc(CNC(=O)C2CCCN(c3nc4c(C)cc(C)cc4s3)C2)cc1 (stereo not given) | -4% | 0% | /
Cc1ccc(C(C)C)c2oc(=O)cc(-c3ccc(-c4ccc(C(F)(F)F)cc4)cc3)c12 | ? | 1% | /
COc1cccc(C(=O)n2nc(-c3ccco3)nc2NCc2cccs2)c1 | -1% | -4% | /
O=C(Nc1c2c(nn1-c1ccc(Cl)cc1)CS(=O)(=O)C2)c1cccc(Cl)c1 | -25% | 2% | /
CCc1ccccc1NC(=O)CN1C(=O)C2CCCN2c2ncc(Cl)cc21 (stereo not given) | -3% | 2% | /
COc1ccc2cc3cc(C(=O)NCCCN4CCOCC4)oc3nc2c1 | ? | 32µM* | 16µM*
O=C(CN1N=C(c2ccc(Cl)cc2)CCC1=O)NCc1ccc(F)cc1 | -2% | 2% | /
CCC(C(=O)NC1CCCCC1)n1c(SCc2cccc(F)c2)nc2ccncc21 (stereo not given) | ? | 13µM* | -14%
CCOc1ccc(NC(=O)CCS(=O)(=O)c2cccc3nonc23)cc1 | 7% | -1% | /
SMILES | Cruzain inh noDet | Cruzain Triton | Papain counter
COc1ccc(/C=N/NC(=O)c2ccc(Cn3cc([N+](=O)[O-])cn3)o2)cc1O | -21% | -6% | /
CCc1ccccc1NC(=O)CSc1nc2ncccc2o1 | -6% | -2% | /
CC(C)C[C@H](N)c1nnc(S(=O)(=O)Cc2ccc(F)cc2)o1 | 13µM* | 13µM* | 3%
O=C(O)CSc1cc(-c2ccccc2)nc2ccccc12 | 1% | -5% | /
Cc1ccc(NC(=O)c2cccc(NC(=O)/C=C/c3ccco3)c2)cc1C | -10% | -9% | /
CCOC(=O)CNc1nc(C#N)nc(N2CCOCC2)n1 | 2µM* | 2.2µM* | 2.2µM*
COCCN(CCOC)S(=O)(=O)c1ccc(C(=O)Nc2sc3c(c2C(N)=O)CCCC3)cc1 | 9% | -4% | /
COc1cc(Nc2nc(SCc3ccc(Cl)cc3)nc3ccccc23)cc(OC)c1 | ? | 4% | /
O=S1(=O)c2ccccc2N(Cc2ccccc2Cl)c2ccccc21 | -4% | 0% | /
Cc1ccc2ncnc(NCCCN3CCOCC3)c2c1 | 8% | -1% | /
CCCCOC(=O)c1ccc(NS(=O)(=O)c2c(C)nc3scc(C)n3c2=O)cc1 | 19% | -11% | /
Cc1ccccc1OCc1nnc(SCC(=O)Nc2ccc3c(c2)oc2ccccc23)n1C | 20µM* | 1% | /
COc1ccccc1NC(=O)c1cc(Cl)ccc1NC(=O)c1ccco1 | 3% | -3% | /
S=c1[nH]cc(-c2ccccc2)n1-c1cccc(Cl)c1 | -12% | -3% | /
CCOC(=O)N1CCN(C(=O)CS(=O)(=O)c2cn(Cc3ccccc3Cl)c3ccccc23)CC1 | ? | 3% | /
O=c1c2ccccc2sc2nc(C3CCCCC3)n(Cc3ccco3)c(=O)c12 | -22% | 16µM* | -14%
COc1cc2c(cc1NC(=O)CSc1ccccc1)oc1ccccc12 | -3% | -8% | /
COc1cccc(C(=O)Nc2nnc(S(=O)(=O)N3CCCc4ccccc43)s2)c1 | -10% | -3% | /
CCN1CCN(CCCNC(=O)c2cc3c(s2)-c2ccccc2OC3)CC1 | ? | 28µM* | 10µM*
CN1CCN(c2ccnc(-c3ccoc3)n2)CC1 | -6% | 5% | /
COC(=O)Cn1c(=NC(=O)c2ccc(Cl)s2)sc2cc(C)ccc21 | 20µM* | 22µM* | 14µM*
Cc1ccc(CN2CCN(Cc3ccc(C)o3)[C@@H](C)C2)o1 | -1% | 1% | /
CC(=O)N1CCN(C(=S)c2ccc(-c3ccc(Cl)cc3)o2)CC1 | ? | 8.9µM* | 16µM*
